According to PubChem BioAssay (NCI):
“And” between values parts separate entries of the source, which are not always exact repeats. Identical values can stand only once. Compounds without any hit were thinned out: in the full panel of roughly 83,000, 20% have a hit.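 A percent growth of 40 corresponds to 60% growth inhibition; 0 means no net growth; -100 means all cells died. Active threshold: below 10.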 The source made the active and inactive calls.

Key:
Test in all cases: NCI-60 one-dose screen, 48 h (100 = growth as untreated, 0 = no growth, -100 = all killed)
Details in all cases: 10 µM unless noted
HCT-15 colon = system: HCT-15 colon
HT29 colon = system: HT29 colon
SNB-75 CNS = system: SNB-75 CNS
SNB-19 CNS = system: SNB-19 CNS
U251 CNS = system: U251 CNS
PC-3 prostate = system: PC-3 prostate
SK-MEL-5 melanoma = system: SK-MEL-5 melanoma
UACC-62 melanoma = system: UACC-62 melanoma
LOX IMVI melanoma = system: LOX IMVI melanoma
SK-MEL-28 melanoma = system: SK-MEL-28 melanoma

Measured: growth

CC1=C[C@H]2c3c(c(O)c(O)c4oc5cc(O)cc(O)c5c(=O)c34)[C@H](c3cc(O)c(O)c4oc5cc(O)cc(O)c5c(=O)c34)[C@H]2C(C)(C)C1
15.4% (inactive) and 3.72% (active): HCT-15 colon
13.3% (inactive) and -11.3% (active): SNB-19 CNS
24.1% (inactive) and -10.6% (active): SNB-75 CNS
10.3% (inactive) and -22.8% (active): SK-MEL-28 melanoma
active: HT29 colon -1.98% and -20.8% | U251 CNS 0.997% and -15.3% | SK-MEL-5 melanoma -84.2% and -98.1% | UACC-62 melanoma -43.1% and -68.9% | LOX IMVI melanoma -93.9% and -100%
14.4% (inactive) and -26.9% (active): PC-3 prostate

ClC/C=C/CSc1ncnc2nc[nH]c12
inactive: HCT-15 colon 104% and 99.7% | HT29 colon 98.4% and 95.2% | SNB-75 CNS 108% and 92.7% | SNB-19 CNS 98.6% and 102% | U251 CNS 96.7% and 102% | PC-3 prostate 100% and 98.1% | SK-MEL-5 melanoma 100% and 112% | UACC-62 melanoma 99.9% and 103% | LOX IMVI melanoma 98.7% and 97.3% | SK-MEL-28 melanoma 111% and 101%

COc1ccc2nc(Cl)cc(C)c2c1
inactive: HCT-15 colon 99.2% and 101% | HT29 colon 101% and 105% | SNB-75 CNS 99.2% and 98.3% | SNB-19 CNS 98.1% and 111% | U251 CNS 98.9% and 108% | PC-3 prostate 99.2% and 82.3% | SK-MEL-5 melanoma 98.8% and 120% | UACC-62 melanoma 94.4% and 95.2% | LOX IMVI melanoma 105% and 113% | SK-MEL-28 melanoma 104% and 118%

COc1ccc(-c2cn[nH]c2-c2cc(OC)c(OC)c(OC)c2)cc1N
inactive: SNB-75 CNS 57.5% and 20.3% | SNB-19 CNS 34.4% and 34.1% | PC-3 prostate 19.1% and 27.2% | UACC-62 melanoma 46.1% and 32.6% | LOX IMVI melanoma 35.2% and 28.5% | SK-MEL-28 melanoma 49.7% and 62.5%
active: SK-MEL-5 melanoma -40.3% and -49.2%
1.51% (active) and 10.1% (inactive): HT29 colon
8.28% (active) and 13.1% (inactive): HCT-15 colon
9.51% (active) and 19.3% (inactive): U251 CNS

O=C(Nc1ccc([N+](=O)[O-])cc1Cl)c1cc(Cl)ccc1O
1.12% (active) and 16.7% (inactive): U251 CNS
active: HCT-15 colon -3.38% and 0.947% | HT29 colon -15.8% and 3.08% | SNB-75 CNS -35.7% and -48.7% | PC-3 prostate 2.75% and 6.39% | SK-MEL-5 melanoma -89% | UACC-62 melanoma -65.7% and -45.3% | LOX IMVI melanoma -17.5% and -58.5% | SK-MEL-28 melanoma 5.94% and -10%
inactive: SNB-19 CNS 13.2% and 21%

CCN(CC)CCOc1ccc(/C=N/Nc2nc3c([nH]2)c(=O)n(C)c(=O)n3C)cc1
inactive: HCT-15 colon 97.2% and 103% | HT29 colon 99.9% and 91.4% | SNB-75 CNS 88.4% and 90.3% | SNB-19 CNS 98.5% and 102% | U251 CNS 98.6% and 113% | PC-3 prostate 99.4% and 88.5% | SK-MEL-5 melanoma 102% and 107% | UACC-62 melanoma 94.2% and 99.8% | LOX IMVI melanoma 104% and 92.3% | SK-MEL-28 melanoma 115% and 112%

C#CCN(C)Cc1ccccc1
inactive: HCT-15 colon 104% and 103% | HT29 colon 108% and 113% | SNB-75 CNS 106% and 115% | SNB-19 CNS 102% | U251 CNS 105% and 101% | PC-3 prostate 100% and 105% | SK-MEL-5 melanoma 102% and 106% | UACC-62 melanoma 92.3% | LOX IMVI melanoma 96.9% and 102% | SK-MEL-28 melanoma 111% and 114%

CCOc1ccc2cc(-c3nn(CC4CCNCC4)c4ncnc(N)c34)ccc2c1
83% (inactive) and 5.47% (active): LOX IMVI melanoma
90.5% (inactive) and -2.12% (active): SK-MEL-5 melanoma
inactive: HCT-15 colon 81.7% and 29.8% | HT29 colon 69.6% and 18.5% | SNB-75 CNS 52.9% and 24.8% | SNB-19 CNS 102% and 65.9% | U251 CNS 83.3% and 40.2% | PC-3 prostate 78% and 31.4% | UACC-62 melanoma 14.7%
104% (inactive) and -35.3% (active): SK-MEL-28 melanoma

CCCCCCCCCCCCCCCCOc1ccc(C)cc1
inactive: HCT-15 colon 108% | HT29 colon 106% | SNB-75 CNS 104% | SNB-19 CNS 109% | U251 CNS 101% | PC-3 prostate 102% | SK-MEL-5 melanoma 108% | UACC-62 melanoma 105% | LOX IMVI melanoma 87.3% | SK-MEL-28 melanoma 111%

CCOC(=O)Nc1nc2ccccc2[nH]1
inactive: HCT-15 colon 102% and 17.9% | HT29 colon 104% and 20.8% | SNB-75 CNS 102% and 23.3% | SNB-19 CNS 99.9% and 31.5% | U251 CNS 96.1% and 26.2% | PC-3 prostate 98.7% and 48% | SK-MEL-5 melanoma 113% and 19.3% | UACC-62 melanoma 102% and 30.8% | LOX IMVI melanoma 99.8% and 43.8% | SK-MEL-28 melanoma 109% and 32.6%

OC(COc1cccc2ccccc12)CN1CCN(c2ccc(Cl)cc2)CC1 (stereo not given)
inactive: HCT-15 colon 87.4% and 101% | HT29 colon 82.9% and 88.9% | SNB-75 CNS 73.7% and 88% | SNB-19 CNS 87.6% and 90.2% | U251 CNS 69.9% and 108% | PC-3 prostate 88.4% | SK-MEL-5 melanoma 87.6% and 102% | UACC-62 melanoma 98% and 85% | LOX IMVI melanoma 86.3% and 82.2% | SK-MEL-28 melanoma 107% and 114%

CC(C)(C)c1ccc(O)c(CNC2CCCCC2)c1
inactive: HCT-15 colon 108% and 84.5% | HT29 colon 79.1% and 95.2% | SNB-75 CNS 86% and 82.8% | SNB-19 CNS 89.2% and 90.9% | U251 CNS 97.6% and 88% | PC-3 prostate 82.5% and 83.8% | SK-MEL-5 melanoma 92.6% and 79.2% | UACC-62 melanoma 96.6% and 79.7% | LOX IMVI melanoma 86.2% and 97.6% | SK-MEL-28 melanoma 105% and 98.3%

CCc1c(CC(=O)O)c2cc(C)ccc2n1Cc1ccc(Cl)cc1
inactive: HCT-15 colon 99.2% and 98.3% | HT29 colon 109% and 117% | SNB-75 CNS 84.1% and 93.7% | SNB-19 CNS 102% and 90.6% | U251 CNS 107% and 93.7% | PC-3 prostate 95% | SK-MEL-5 melanoma 93.8% and 97.2% | UACC-62 melanoma 84.9% and 83.8% | LOX IMVI melanoma 103% and 101% | SK-MEL-28 melanoma 129% and 125%

O=C(Oc1cccc(OC(=O)c2ccccc2)c1)c1ccccc1
inactive: HCT-15 colon 73% and 102% | HT29 colon 79.9% and 102% | SNB-75 CNS 97.1% and 79.6% | SNB-19 CNS 111% and 98.9% | U251 CNS 80.4% and 101% | SK-MEL-5 melanoma 101% and 94.8% | UACC-62 melanoma 96.1% and 100% | LOX IMVI melanoma 78.3% and 87.9% | SK-MEL-28 melanoma 115% and 100%
9.09% (active) and 91.8% (inactive): PC-3 prostate
